Assay results: the supplement of paper PMC13094657
± gives the standard deviation of the averaged measurements.

Each compound was assayed on MDA-MB-231 (assay: cell viability relative to vehicle unstimulated control (fraction); higher = more viable cells). Conditions: pre-treatment time: 18 h then 24 h IFNg/TNF.
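Note: viability of the cells left after supernatant collection, read with Deep Blue dye added for 4 h, as absorbance at 570 nm minus 600 nm.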

SMILES	cell viability
COc1cc2c(c(OC)c1OC)-c1ccc(OC)c(=O)cc1[C@@H](NC(C)=O)CC2 [Colchicine] (compound dose: 10 uM)	0.802 ± 0.097
C=C1[C@H](OC(=O)c2ccccc2)C[C@H]2[C@@H](/C=C(\C)C(=O)[C@@]3(OC(C)=O)C[C@H](C)[C@H](OC(=O)c4ccccc4)[C@@H]3[C@H]1OC(C)=O)C2(C)C [Euphorbia factor L2] (compound dose: 10 uM)	1.07 ± 0.015
C[C@@]1(C(=O)O)CC[C@]2(C)CC[C@]3(C)C4=CC(=O)c5c(cc(O)c(O)c5C=O)[C@]4(C)CC[C@@]3(C)[C@@H]2C1 [Demethylzeylasteral] (compound dose: 10 uM)	0.786 ± 0.1
C=C1CC[C@H]2[C@@H](/C=C(\C)C(=O)[C@@]3(O)C[C@H](C)[C@H](O)[C@@H]3[C@@H]1O)C2(C)C [Lathyrol] (compound dose: 10 uM)	1.08 ± 0.11
CC(=O)O[C@@]12C[C@@H](C)[C@@]3(O)[C@@H](C=C(CO)C[C@]4(O)C(=O)C(C)=C[C@@H]34)[C@@H]1C2(C)C [Prostratin] (compound dose: 10 uM)	1.31 ± 0.36
CC(C)c1ccc2c(c1O)CC[C@H]1C3=C(CC[C@]21C)C(=O)OC3 [Triptophenolide] (compound dose: 10 uM)	0.9594 ± 0.0068
CC(C)=CCC[C@](C)(O)[C@H]1CC[C@]2(C)[C@@H]1[C@H](O)C[C@@H]1[C@@]3(C)CC[C@H](O)C(C)(C)[C@@H]3[C@@H](O[C@@H]3O[C@H](CO)[C@@H](O)[C@H](O)[C@H]3O)C[C@]12C [Ginsenoside Rh1] (compound dose: 10 uM)	0.999 ± 0.025
